Assay results from PubChem BioAssay AID602145 (NMMLSC, 2011).
Calls of active or inactive are those of the source.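 The calls were made as follows: active = half-maximal potency of 10 µM or stronger, response changing by 30% or more across doses, valid fit; inactive = the rest.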

experiment: GST-GSH bead binding interference, SAR follow-up, counter-screen for Rab7 GTPase inhibitor project, biochemical, flow cytometry beads, round 2 (AID 602145); details: GST-GFP binding to GSH beads; series mostly up to 100 µM; percent response (binding retained): at the top concentration

| SMILES | percent response (binding retained) |
| --- | --- |
| CC(C)(C)C1Cc2c(sc(NC(=S)NC(=O)c3ccccc3)c2C(=O)O)CO1 (configuration not stated) | 92.7% (inactive) |
| Cc1ccc(C(=O)NC(=S)Nc2sc3c(c2C(=O)O)CC(C)(C)OC3)cc1 | 95.8% (inactive) |
| O=C(NC(=S)Nc1sc2c(c1C(=O)O)CCOC2)c1ccccc1 | 89.5% (inactive) |
| CC1(C)Cc2c(sc(NC(=S)NC(=O)c3ccc(F)cc3)c2C(=O)O)CO1 | 93.4% (inactive) |
| CCC1(C)Cc2c(sc(NC(=S)NC(=O)c3ccccc3)c2C(=O)O)CO1 (configuration not stated) | 93.9% (inactive) |
| COc1ccccc1C(=O)NC(=S)Nc1sc2c(c1C(=O)O)CC(C)(C)OC2 | 97.3% (inactive) |
| CC1(C)Cc2c(sc(NC(=S)NC(=O)c3cccs3)c2C(=O)O)CO1 | 90.7% (inactive) |
| Cc1ccccc1C(=O)NC(=S)Nc1sc2c(c1C(=O)O)CC(C)(C)OC2 | 99.8% (inactive) |
| CC1(C)Cc2c(sc(NC(=S)NC(=O)c3ccco3)c2C(=O)O)CO1 | 90% (inactive) |
| O=C(NC(=S)Nc1sc2c(c1C(=O)O)CC1(CCCC1)OC2)c1ccccc1 | 100% (inactive) |
| CC1(C)Cc2c(sc(NC(=S)NC(=O)C3CCCCC3)c2C(=O)O)CO1 | 90.5% (inactive) |
| Cc1cccc(C(=O)NC(=S)Nc2sc3c(c2C(=O)O)CC(C)(C)OC3)c1 | 99.6% (inactive) |
